From publication PMC12864922, “TDP-43 directly inhibits mRNA accumulation in neurites through modulation of mRNA stability”
In all, about 9,900 sequences were measured (“r (bound/input frequency ratio)”: median about 0.7, highest 2% from about 6.5 on). The list comes from a sample in which the highest values are over-represented; it also holds similar and randomly drawn sequences.

B1: ENSMUSG00000061578.946|Ksr2 (ssRNA)
RNA: GGGAGUUCUACAGUCCGACGAUCGCUUCGAUAUCCGCAUGCUAAACAAGAAGACUGCAUGUUAACGCUCCUGCCACUGUUGCCCCUUCCUUUACCCUUGGCAGACAUUGCUAAUCAAUCUCAGCACAGUUUCCAACCACAGUCAUAGAACAUUUGCCACAAAGGCCCUGGAUGUGACUAUAUGUGCUGAGAAGGGAAGGUAGUUUUCCCCCAGAAAGUCCCUUCUAAUAAACAUUGAUGACUUUAGAAUCCAUGACUCAGAAUUUUCCAGAGACCCAAUCCCUCGGGGUCCACUUAGUGAUGGCUCUUGCGGUCGCACUAGUGUGGAAUUCUCGGGUGUCAAGG
B2: ENSMUSG00000058297.101|Spock2|105:110 (ssRNA)
RNA: GGGAGUUCUACAGUCCGACGAUCGCUUCGAUAUCCGCAUGCUAAUUUGAUAUGAAAGCCCCACCACGGUCUUGUGGUGAUGAGGCAGGACCUGUACACACAGCAAGGCUUACUAUCCGUCUCCUGACAUCCGAAGAGCUCGUCGCAGCACACACUAAUGGCCCUUGGGCUGCACGUGGUUAAGCAUAGCUGUCUCUGUGGCCCAACACAAAGAGGUAAACUUACUUAAAACACAGGGGUUUUGUUGCUGUUUGUUUUUUGUUAGUUUGUUUGUUGAUAAUUGGAUUGAGGAGUUAAUCCUCUGCUCUUGCGGUCGCACUAGUGUGGAAUUCUCGGGUGUCAAGG
B3: ENSMUSG00000029636.282|Wasf3 (ssRNA)
RNA: GGGAGUUCUACAGUCCGACGAUCGCUUCGAUAUCCGCAUGCUAGCGCCAUGGCCAUCCUGGAGCCUGCGCACACGUGGCCGCUGCUGUGACUCGCUGUCCUUGGUAAUUGGUGAGAGGCUUUUUCUUUCUUUCUCAGUUCUGCUUUUCCACACUGAGACCCACCAUGUUGACAUCAUCCUCGCGACGUUGACAUUUGAGCCUUUUGUUCUGUCUCCCAUGUGCCCUGUAGAACCCAGCACUCAUGUUUGGCAAAACUUUUUUUGGUAAGGUCCUUAUGCUCUCAGGGUGGAGGGAAGACAUUACUCUUGCGGUCGCACUAGUGUGGAAUUCUCGGGUGUCAAGG
B4: ENSMUSG00000058297.560|Spock2 (ssRNA)
RNA: GGGAGUUCUACAGUCCGACGAUCGCUUCGAUAUCCGCAUGCUAACCUGGGGGUGCAAAAGGAGAUUCAAGACAUCCGUACCAAGUCAGGCAGAGCUACCCGCUUCUCAGCCCGUGUCCCACUUAAAACCGUCCGAUGUGUAAUCACUGAGCUUAGAGUUAAACAUUGUGGUCAAGUGCUUGGGUUCCGUCUGUAGAUUUAAGUGCUGACGUUGUAUCUCUCAGUAAUUUUAGAUGUCUUUUAAAAAAUCUGAACAAGUGUUAGACCCGUGUGUGCGUUGGUGGGCACUCAAGCAUCCCGUGGGCUCUUGCGGUCGCACUAGUGUGGAAUUCUCGGGUGUCAAGG
B5: ENSMUSG00000031028.59|Tub|169:181;199:203 (ssRNA)
RNA: GGGAGUUCUACAGUCCGACGAUCGCUUCGAUAUCCGCAUGCUACCCAGUCCUGGGUCAGUCCCCUGCUGCAGUGGUGUUAUCACACCGGAAAGCCUCUUCACCUGGAGGUACAGAGGGAGAGGAAGCACAAGCCUGGCUGCUGUGGCUCAGCCAUCCACUCAGCCUACGAGUCAGAGACAGUGGGUGUCCCGGGAAGCAGGGGUACAGUGACACACACACAUACUACAGGGCACUCAAGCUCAUACUAGAAAAAGCUCUGGUGGUCAGCAGAAAGCACUCCCACUUCAAAAGGGCCCAUUAGGCUCUUGCGGUCGCACUAGUGUGGAAUUCUCGGGUGUCAAGG
B6: ENSMUSG00000034801.92|Sos2 (ssRNA)
RNA: GGGAGUUCUACAGUCCGACGAUCGCUUCGAUAUCCGCAUGCUACAGAGCAAGUCCCAGGACAGCCAGGGCUACACAAAAAAACCUUGUCUCAAAAGUCAAAAUACAAACAAAAGAGAGAAAAGGAAGGAAGGAAAGAAUUUGAAAUAUUAAAAUGCAAAAGCCCUUCACCAUAGCCCCCAGGUGAUCAGCAGCAUUGCUUCCUCGGCUCCCCAGUGCUGCCCUAGGCCAGUAUAAAGACUCUGUAUUGCACUGUAGACUCUGCUAGCAGACGGCACUGAGAGGAGCCAGCGCUCGAGGGCGUUCUCUUGCGGUCGCACUAGUGUGGAAUUCUCGGGUGUCAAGG
B7: ENSMUSG00000090935.132|Synj2bp|162:172 (ssRNA)
RNA: GGGAGUUCUACAGUCCGACGAUCGCUUCGAUAUCCGCAUGCUAUCUCUCUCUCACUCACCAUCUCUGACAUCCUCCCAUAUUCUUUCUCCUCCACAUAGCCAAUACAAGAUUUAAAGUGACUGCUUAUCACCCAAAACCCUGCUAUUCAAAAUCUCCUAUUCUAAUGGAAGAGUACAGGGGUUAUUUGAAGAAAAGCUGUGGUGCACACACACACGGGGAAGCCUUGCUUAGAAUGAAUGAGAAGUUACAUAUUUUACUAGGACUGCCAAUAAAAACUCAGCUAUCAUCCAAAGAGGAAAAGCCUCUUGCGGUCGCACUAGUGUGGAAUUCUCGGGUGUCAAGG
B8: ENSMUSG00000029028.117|Lrrc47 (ssRNA)
RNA: GGGAGUUCUACAGUCCGACGAUCGCUUCGAUAUCCGCAUGCUAGCUCCAAUGUGACUCUCCUGUCUCCUGUCCUCAUGGAUCACUCAGUAACUGCUGGGGAUGUUCUGAAUCAUGUGGCCUGUGGCCGUGCUGGAGAGUCAGGUUGAACGCAGGCAUUCUAUUGAACAGUAUUUAUUUUUCUACAACAUGUUAAUAGAAUUUUUUUUUAAAUCAGCUGUGCAUAGACAGUUGAGAACAUCAUGUUGUGAGUGUAAUCUUCUUAGAGCUUGUUUCCAGGCACCGUGCUGCCGCCAUGCUCCCAGCUCUUGCGGUCGCACUAGUGUGGAAUUCUCGGGUGUCAAGG
B9: ENSMUSG00000029028.162|Lrrc47|217:221 (ssRNA)
RNA: GGGAGUUCUACAGUCCGACGAUCGCUUCGAUAUCCGCAUGCUAGCCUUCCACGGCUGUGCUUGGAACUGUAGUGCUGGUCGUUGUUGGCACAUCUGCGCCUUGGCCAAGGAAGUUAUCUAUGUCCGUGUAGUCCUUUGUAGUCAGACAGAUGCUUCGUGGACUGUGCCUCACACAUGGCCCUGCAGGCUCCAUGUCAGCGUGUCCCACUAUUCAUGUCCCAUCUCUGUGCAUCCUGACUGCGCACAUCCCAUCUCCGCAACACAACGCAUCUGUACCAGCACACAGCUGCCAUCCCUCGAGCCCUCUUGCGGUCGCACUAGUGUGGAAUUCUCGGGUGUCAAGG
B10: ENSMUSG00000004113.139|Cacna1b|48:52;226:230 (ssRNA)
RNA: GGGAGUUCUACAGUCCGACGAUCGCUUCGAUAUCCGCAUGCUACACCAGUGAUCUCACGUCUCUUGUGGUCUUGGAGUCAAAUAGCACAUCAUACUAGAGAUGCGCUCAAGGGCCUGCCUUUCACCUACACUGUCACCAUAACAGGGACCAAAUCUGGAGGAUGUCCUUGCUGUUGAUUCUGGUUUUCAGUCACAACACUUUCACUGUUUGUCAUUUCUAUGUAGUUGAUCUAGAAAAAGCAGAAAUCAAAACAGGAAAGGAAAUGUUACACAAACUUUAAAAAAAAAGUCAACAUGUAGGAACUCUUGCGGUCGCACUAGUGUGGAAUUCUCGGGUGUCAAGG
B11: ENSMUSG00000031028.90|Tub|13:17;146:150 (ssRNA)
RNA: GGGAGUUCUACAGUCCGACGAUCGCUUCGAUAUCCGCAUGCUAGGCACUCAAGCUCAUACUAGAAAAAGCUCUGGUGGUCAGCAGAAAGCACUCCCACUUCAAAAGGGCCCAUUAGGCCCAAAGGGGGUUAGGAGUGGUAGGGAUAGGUGCGUGGCAGGUCCCUGCUAGGAUUGCAGGGGCCUGGCCAACACAAUUAGCUGGAGGCUUAGAAUGCUAGCUCAUUUGUUGCUACAGAUUUGCCCAGUGCUUGCACACGUAAGAACCCAGCUCUCAAGGCCAAAUAUCUGAGUGGAUGGGGAUGACUCUUGCGGUCGCACUAGUGUGGAAUUCUCGGGUGUCAAGG
B12: ENSMUSG00000061578.112|Ksr2 (ssRNA)
RNA: GGGAGUUCUACAGUCCGACGAUCGCUUCGAUAUCCGCAUGCUAACCCUUCUCCCAUUUUGUAAGAACACUGUUCUAACUCACCUCAUGCCCACGCUACCCUGGGCAACUGGAGAACACCAUAGCGUUUCAGCUGAUGUGACAUUUGGUGUGACCUUUACCAGUUCACCAUCAUUCAUGGCUUCCCCCAAAGUCCCGAGUCCUGAGAACCGGGGCUGUGGCAAGAGAGUUCUGGUGUGUUCUCUCUGUGGGGCUAGCAAUGCCGGGGUUAAGUUCUCCCUCGGUGAUGGAGACGGUCCUGGGUACUCUUGCGGUCGCACUAGUGUGGAAUUCUCGGGUGUCAAGG
B13: ENSMUSG00000090935.58|Synj2bp (ssRNA)
RNA: GGGAGUUCUACAGUCCGACGAUCGCUUCGAUAUCCGCAUGCUACACAGGUUACCAGUGCAGAAUGGACCUAUAGUACAUCGAGGUGAAGGAGAGCCAAGUGGAGUUCCUGUAGCUAUGGUGCUGCUACCAGUGUUUGCCCUCACCAUGGUAGCAGUUUGGGCCUUCGUGAGAUACCGAAAGCAGCUUUGAAAUGCUUGCUGUCUUCCAGUGUGUCCAAUGAACUCUCUCUCUCACUCACCAUCUCUGACAUCCUCCCAUAUUCUUUCUCCUCCACAUAGCCAAUACAAGAUUUAAAGUGACUGCUCUUGCGGUCGCACUAGUGUGGAAUUCUCGGGUGUCAAGG

Target: TDP-43 (Homo sapiens, UniProt Q13148 1-414)
Sequence (Q13148 whole entry): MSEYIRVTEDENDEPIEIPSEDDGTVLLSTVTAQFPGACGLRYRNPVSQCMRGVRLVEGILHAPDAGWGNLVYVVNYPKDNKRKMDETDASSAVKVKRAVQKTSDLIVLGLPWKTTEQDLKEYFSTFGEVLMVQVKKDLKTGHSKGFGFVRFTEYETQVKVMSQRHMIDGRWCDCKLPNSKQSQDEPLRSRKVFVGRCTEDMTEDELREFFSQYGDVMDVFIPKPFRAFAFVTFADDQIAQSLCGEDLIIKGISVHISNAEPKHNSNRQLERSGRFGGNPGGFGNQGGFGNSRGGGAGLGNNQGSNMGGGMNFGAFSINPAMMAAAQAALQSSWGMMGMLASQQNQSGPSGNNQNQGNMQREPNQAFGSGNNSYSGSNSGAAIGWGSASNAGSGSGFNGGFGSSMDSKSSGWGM
Assay: RNA Bind-n-Seq with designed 260-mer pool; 25 mM Tris-HCl, 150 mM KCl, 3 mM MgCl2, BSA (printed 500 mg/mL), 20 units/mL SUPERase IN; pH not stated; 500 nM RNA pool, 1 h, 4 C; TDP-43 5, 50, 500 nM; high values mean tight binding
Details: protein: recombinant; tags: SBP (GST cleaved off with PreScission; pGEX-GST-SBP)
Procedure, shortened: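 An in vitro-transcribed pool of 260-nt 3′ UTR oligos (500 nM) was incubated for 1 h at 4 °C with recombinant SBP-tagged TDP-43 at 5, 50 or 500 nM held on streptavidin beads. The buffer contained 25 mM Tris-HCl, 150 mM KCl, 3 mM MgCl2, BSA and SUPERase IN. Biotin-eluted bound RNA was sequenced, and binding, R, is each oligo's normalized read abundance in the bound sample over that in input.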

Binder | binding signal
B1 | 0.389 R (bound/input frequency ratio)
B2 | 1.12 R (bound/input frequency ratio)
B3 | 0.86 R (bound/input frequency ratio)
B4 | 0.604 R (bound/input frequency ratio)
B5 | 0.754 R (bound/input frequency ratio)
B6 | 0.552 R (bound/input frequency ratio)
B7 | 0.765 R (bound/input frequency ratio)
B8 | 0.231 R (bound/input frequency ratio)
B9 | 0.706 R (bound/input frequency ratio)
B10 | 0.174 R (bound/input frequency ratio)
B11 | 1.27 R (bound/input frequency ratio)
B12 | 0.565 R (bound/input frequency ratio)
B13 | 1.69 R (bound/input frequency ratio)
